Activity calls are given as the source filed them.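 The calls were made as follows: active = compounds killing one labelled cell type while sparing the other, by normalised counts and ratio limits, not self-fluorescent; inactive = the rest.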

This experiment is described as follows: EMT-state selective cytotoxicity in co-culture – imaging, PC-3E GFP, TEM4-18 mCherry, primary screen (AID 1345086).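 Also: normalised mesenchymal count divided by normalised epithelial count so high means epithelial killing; cells exposed to compound for 72 h before imaging.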 Particulars: PC-3E GFP / TEM4-18 mCherry co-culture, imaging cell counts; at 1 µM; actives lie on both sides; counts scaled to control wells, 1 = unselective.
As for `CC(=O)NCCc1ccc(O)c(-c2c(O)c(O)c3c(c2O)C(=O)c2c(cc(O)c(C(=O)O)c2C(=O)O)C3=O)c1`, the red/green cell ratio (normalised) was 1.13 (inactive).

Consider `CC(C)(O)CC[C@@H](O)[C@](C)(O)C1CC[C@@]2(O)C3=CC(=O)C4C[C@@H](O)[C@@H](O)C[C@]4(C)C3CC[C@]12C` (stereo not given in full), for which the red/green cell ratio (normalised) is 0.93 (inactive).

Regarding `C[C@@H]1CCC2[C@](C)(CO)[C@@H](O)CC[C@]2(C)[C@@]12CC[C@@](CO)(CCO)O2` (stereo not given in full), the red/green cell ratio (normalised) was 0.93 (inactive).

Regarding `COC1=C(O)C(=O)c2c(cc3oc(C(C)=O)c(O)c3c2O)C1=O`, the red/green cell ratio (normalised) is 1.19 (inactive).

For the compound `CC(CC(=O)N1C(=O)OC[C@@H]1Cc1ccccc1)N1C(=S)OC[C@H]1c1ccccc1` (stereo not given in full), the red/green cell ratio (normalised) is 0.87 (inactive).

For `O=C(NCC[C@H](O)C(=O)O)OCc1ccccc1`, the red/green cell ratio (normalised) was 1.04 (inactive).

Regarding `CC(=O)OCC1=C[C@]2(O)CC3=C(CC24O[C@@H]4C1=O)[C@@]1(C)CCCC(C)(C)[C@@H]1CC3` (stereo not given in full), the red/green cell ratio (normalised) is 1.02 (inactive).

Consider `CC1COc2c(N)c(F)cc3c(=O)c(C(=O)O)cn1c23` (stereo not given), for which the red/green cell ratio (normalised) is 0.95 (inactive).

For `CC(C)=CCCC(C)[C@@H]1CC[C@]2(C)C3=C(CC[C@@]12C)C1(C)CC[C@H](O)C(C)(C)C1CC3` (stereo not given in full), the red/green cell ratio (normalised) was 0.9 (inactive).

For the compound `O=C1NCC[C@H]1Oc1ccc(Oc2cnc3ccc(Cl)cc3n2)cc1`, the red/green cell ratio (normalised) was 0.76 (inactive).

Consider `COC(=O)c1cn(C2CC2)c2c(OC)c(F)c(F)cc2c1=O`, for which the red/green cell ratio (normalised) was 0.9 (inactive).

For the compound `COc1cccc(Oc2c(O)cc(C)cc2CC(=O)c2cc(C)cc(O)c2C(=O)c2c(O)cccc2O)c1C(=O)O`, the red/green cell ratio (normalised) was 1.1 (inactive).

As for `NCC1O[C@@H](OC2C(N)C[C@@H](N)C(O)[C@H]2OC2OC(CO)C(OC3OC(CN)[C@@H](O)C(O)[C@H]3N)C2O)C(N)[C@@H](O)C1O` (stereo not given in full), the red/green cell ratio (normalised) is 1.11 (inactive).

As to `C[C@H](Cc1cc(O)cc(O)c1C(=O)O[C@H](C)CC(=O)O[C@H](C)Cc1cc(O)cc(O)c1C(=O)O[C@H](C)CC1Cc2cc(O)cc(O)c2C(=O)O1)OC(=O)C[C@@H](C)O` (stereo not given in full), the red/green cell ratio (normalised) was 0.98 (inactive).

On to `CCC(=O)O[C@]1(C(=O)SCF)[C@H](C)CC2C3CC(F)C4=CC(=O)C=C[C@]4(C)C3(F)[C@@H](O)C[C@@]21C` (stereo not given in full), for which the red/green cell ratio (normalised) is 1.04 (inactive).

Consider `CCN1CC(CCN2CCOCC2)C(C(c2ccccc2)c2ccccc2)C1=O` (stereo not given), for which the red/green cell ratio (normalised) was 0.72 (inactive).

As to `CC(C)CC1OC23SCC(c4ccccc4)N2C(=O)C1C(C)(C)S3` (stereo not given), the red/green cell ratio (normalised) is 0.9 (inactive).

For the compound `Cc1ccc(S[C@H]2OC(CO)C(O)[C@@H]3OC(=O)N[C@H]23)cc1` (stereo not given in full), the red/green cell ratio (normalised) was 0.98 (inactive).

Turning to `C=C1[C@@H](C)C2[C@H](Cc3c[nH]c4ccccc34)NC(=O)[C@]23C(=O)/C=C/C(=O)[C@H](OC(C)=O)/C(C)=C/[C@@H](C)C/C=C/[C@H]3[C@@H]1O` (stereo not given in full), the red/green cell ratio (normalised) is 1.13 (inactive).

On to `CO[C@H]1/C=C/C[C@@H](C)OC(=O)c2c(O)cc(O)cc2CC(=O)CCC1`, for which the red/green cell ratio (normalised) is 1.01 (inactive).

For the compound `Nc1nc(=S)c2ncn(C3O[C@H](CO)[C@@H](O)[C@H]3O)c2[nH]1` (stereo not given in full), the red/green cell ratio (normalised) is 0.83 (inactive).

As to `COC(=O)C[C@H]1C2(C)CC34OC5(C)O[C@]6(C7/C(=C(/O)C(C)C)C(=O)O[C@@H](c8ccoc8)[C@]7(C)C(OC(C)=O)[C@@H](OC(C)=O)[C@]6(O5)C13C)[C@H](OC(C)=O)[C@@]4(O)C2OC(=O)C(C)C` (stereo not given in full), the red/green cell ratio (normalised) was 1.02 (inactive).

In the case of `CC(=O)N[C@@H]1[C@@H](OC(C)C(=O)O)[C@H](O)[C@@H](CO)O[C@H]1O` (stereo not given in full), the red/green cell ratio (normalised) is 0.95 (inactive).

For the compound `C=C1OC(=O)c2c(OC)cc(OC)c(C)c2C1C` (stereo not given), the red/green cell ratio (normalised) is 1 (inactive).

On to `C=C(C)n1cc(C(=O)OC)c(=O)c2cc(F)c(F)c(OC)c21`, for which the red/green cell ratio (normalised) is 1.15 (inactive).

Take `COC(=O)CC1C(C)(C)C(OC(C)=O)[C@@H]2[C@@H](OC(C)=O)[C@]34O[C@@]2(O)C1(C)C3CC[C@]1(C)C4=CC(=O)O[C@H]1c1ccoc1` (stereo not given in full): the red/green cell ratio (normalised) is 1.07 (inactive).

On to `COc1cc(O)c2c(c1C)C(C(C)=O)COC2=O` (stereo not given), for which the red/green cell ratio (normalised) is 0.88 (inactive).

On to `COc1c(N2CC[C@@H](CN)C2)c(F)cc2c(=O)c(C(=O)O)cn(Cc3ccc(-c4ccccc4)cc3)c12`, for which the red/green cell ratio (normalised) was 1.14 (inactive).

For `O=C1C=CC2(Oc3cccc4cccc(c34)O2)[C@H]2[C@H]1[C@@H](O)C=C[C@H]2O`, the red/green cell ratio (normalised) is 0.98 (inactive).

Turning to `CCO[C@H]1OC(C(=O)OC)C(OC(=O)CCC(=O)O)[C@H](OC(=O)c2ccccc2)[C@@H]1OC(=O)c1ccccc1` (stereo not given in full), the red/green cell ratio (normalised) is 0.91 (inactive).

Turning to `CC(=O)O[C@@H]1CC2C(C)(C)[C@H](O)C[C@H](O)[C@]2(C)C2CC[C@@]3(C)[C@H](c4ccoc4)OC(=O)[C@H]4O[C@]43[C@@]21C` (stereo not given in full), the red/green cell ratio (normalised) was 1.01 (inactive).

Take `CC1CC(O)C2C=CC(CC(=O)O1)O2` (stereo not given): the red/green cell ratio (normalised) is 0.76 (inactive).

As to `COC(=O)C[C@H]1C(C)(C)C(=O)[C@@H]2CC3C4=CC(=O)O[C@@H](c5ccoc5)[C@]4(C)CCC3C1(C)C2=O` (stereo not given in full), the red/green cell ratio (normalised) is 1.11 (inactive).

In the case of `COc1cc(CC(=O)O)c(C(C)=O)c(O)c1OC`, the red/green cell ratio (normalised) was 0.89 (inactive).

Take `O=C(Cc1ccncc1)c1ccc(F)cc1`: the red/green cell ratio (normalised) is 1.16 (inactive).

Regarding `C[C@@H]1C=C2C=C[C@@](C)(O)[C@](C)(C(=O)CCO)[C@H]2[C@@H](O)C1`, the red/green cell ratio (normalised) is 0.85 (inactive).

Take `O=c1c2cc(O)c(O)cc2oc2cc(O)c(C3O[C@H](CO)[C@H](O)[C@@H](O)[C@H]3O)c(O)c12` (stereo not given in full): the red/green cell ratio (normalised) is 0.86 (inactive).

As for `COc1ccc(-c2cc(=O)c3c(O)cc(OC)cc3o2)cc1`, the red/green cell ratio (normalised) is 1.15 (inactive).

On to `O=c1c(O)c(-c2ccccc2)oc2cc(O)cc(O)c12`, for which the red/green cell ratio (normalised) is 0.9 (inactive).

In the case of `C=C(C)n1cc(C(=O)O)c(=O)c2cc(F)c(N3CC[C@@H](CN)C3)c(OC)c21`, the red/green cell ratio (normalised) was 1.13 (inactive).

For the origin of these results see PubChem BioAssay.
